D2 ag-1 = agonists of human D2 dopamine receptor (beta-arrestin) | DiscoveRx PathHunter D2 beta-arrestin, luminescence, 90 min; 100% = 57 uM dopamine signal | activation, % (concentration not given with the values) | hit rate 0.084% among 360,000 | AID 624465; in the data active means activation above about 40%
Target sequence (P14416 whole entry, looked up): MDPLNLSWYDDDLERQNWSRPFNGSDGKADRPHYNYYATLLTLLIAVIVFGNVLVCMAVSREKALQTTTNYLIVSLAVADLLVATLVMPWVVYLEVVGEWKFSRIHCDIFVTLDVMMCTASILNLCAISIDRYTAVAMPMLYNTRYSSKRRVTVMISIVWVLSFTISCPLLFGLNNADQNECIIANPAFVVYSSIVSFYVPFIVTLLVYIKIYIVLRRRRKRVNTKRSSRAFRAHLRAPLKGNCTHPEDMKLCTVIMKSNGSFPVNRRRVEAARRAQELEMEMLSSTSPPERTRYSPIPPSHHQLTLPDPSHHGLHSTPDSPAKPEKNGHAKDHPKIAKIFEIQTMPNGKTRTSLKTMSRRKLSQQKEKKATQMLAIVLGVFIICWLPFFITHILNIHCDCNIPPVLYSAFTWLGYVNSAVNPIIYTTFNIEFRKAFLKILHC
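Agonist mode: compounds alone added to overnight-plated D2 PathHunter cells for 90 min at 37 C, with 57 uM final dopamine (EC100) defining full response. Beta-arrestin recruitment detected by chemiluminescent reagent, read after 1 h at ambient temperature.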
D2 antag = antagonists of human D2 dopamine receptor | P14416 | HEK293 TREx D2 cells, calcium flux, dopamine EC80 | inhibition, % at 10 µM | hit rate 2% among 340,000 | AID 485344; in the data active means inhibition above about 30%; inactive means below that, where a call was filed; further: 0% is about no effect
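Compounds are added to dye-loaded, induced HEK293 T-REx cells coupled to calcium release via D2; after a 3 min kinetic read an EC80 dopamine stimulus is given and fluorescence is recorded for 3 more min.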
D2 PAM-1 = human D2 receptor positive allosteric modulation | P14416 | DiscoveRx D2 beta-arrestin cells, luminescence, 90 min; 100% = 57 uM dopamine signal | potentiation, % (no concentration beside the values) | hit rate 0.23% among 360,000; in the data active means potentiation above about 50%
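D2 cells co-treated with compound plus 50 nM dopamine (EC20) for 90 min at 37 deg C to detect potentiation. Beta-arrestin recruitment was read as enzyme-fragment luminescence after 1 h at ambient temperature. Full response was set by 57 uM dopamine.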
D2 PAM-2 = positively modulates the human D2 dopamine receptor allosterically; P14416; hit rate 0.34% among 340,000; potentiation, % at 10 µM; HEK293 T-REx D2, calcium flux, EC20 dopamine potentiation; AID 485347;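 active means potentiation over 3 SD above the plate norm, cut at about 30% in these data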; further: 0% is about no effect
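Using a no-wash calcium dye in inducible, force-coupled HEK293 Trex cells expressing D2, we tracked fluorescence each second for 180 s after compound, then for 180 s after EC20 dopamine to detect augmented signalling.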
D2 ag-2 = agonists of human D2 dopamine receptor. P14416. AID 485358. HEK293 T-REx D2 cells, calcium flux agonist mode. activation, % at 2 µM. hit rate 0.53% among 340,000;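 active means activation over 3 SD above normal in the single-dose calcium agonist read, cut at about 30% in these data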; further: 0% is about no effect
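Calcium-flux readout, 1 cycle/sec over 180 s following compound pin transfer, in inducible HEK293 Trex D2 cells (force-coupled); dopamine controls included. Positive calcium responses during this window marked compounds as potential agonists.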
* marks the source's active call; other numbers are inactive results; . = no result given. Sampled rows, rich in hits. Any-hit rate of the full collection: about 2.4%.

SMILES	D2 ag-1	D2 antag	D2 PAM-1	D2 PAM-2	D2 ag-2
O=C(CCc1nnc2n(Cc3ccc(F)cc3)c(=O)c3ccccc3n12)NCCN1CCOCC1	1	-27	-7	0	0
Cc1ccccc1NC(=O)N1CCC(CN2CCCC2)CC1	.	.	.	-1	0
O=C(Nc1nc2c(F)cccc2s1)c1ccc2c(c1)OCCO2	.	.	.	0	0
CCN(CC)c1ccc2cc(C(N)=O)c(=O)oc2c1	-11	11	6	8	-5
COc1ccc2c(c1)C(C)CC(C)(C)N2C(=O)Nc1ccccc1 (stereo not given)	1	54*	-2	-3	1
COC(=O)c1cc2oc3ccccc3c2n1Cc1nc(-c2cccc(Cl)c2)oc1C	.	.	.	0	-1
CN(C)c1ccc(/C=C(\C#N)C(=O)c2ccccc2)cc1	0	-71	-5	-8	163*
CC(NC(=O)c1cc(S(=O)(=O)N(C)C)ccc1Cl)C1CC2CCC1C2 (stereo not given)	0	35*	-1	-5	0
COc1cccc(N2CCN(c3ncnc4c3[nH]c3ccc(F)cc34)CC2C)c1 (stereo not given)	10	-1	52*	-2	3
Cc1ccc(C(=O)N2CCCC(CCC(=O)N3CCN(c4ccccn4)CC3)C2)cc1 (stereo not given)	-1	4	-7	5	0
CCOC(=O)c1c(C)n(-c2ccc(C)cc2)c2ccc(OCC(O)CNCC3CCCO3)cc12 (stereo not given)	-11	-4	-19	-8	0
Cc1ccnc(NC(=O)CC(NC(=O)c2ccccc2Cl)c2ccccc2)c1 (stereo not given)	-1	-17	-7	2	1
c1coc(CNC2CCCCC2)c1	-3	-13	-2	32*	-1
CN(Cc1ccccc1)C(=O)c1cccc(NC(=O)c2nsc3ccccc23)c1	.	.	.	-10	1
Cc1noc(C)c1S(=O)(=O)NCCN1CCN(c2ccccc2)CC1	10	33*	-23	-17	31*
ON=C1c2ccccc2-c2ccc(O)cc21	-6	.	-18	.	.
Cc1ccc2nc(SCC(=O)c3ccc(Cl)cc3)nc(=O)n2c1	-5	32*	-1	13	-1
COc1ccc2c(c1)CCC/C2=N\NC(=O)c1ccoc1C	-2	38*	-26	-2	-3
COc1ccc2c(c1)[nH]c1c(=O)n(Cc3ccccn3)cnc12	0	15	4	13	-1
CN(C)c1ccc(-c2nc3cnccn3c2Nc2cccc(C(F)(F)F)c2)cc1	.	.	.	9	-2
COc1cc(S(=O)(=O)N2CCCCC2)ccc1NC(=O)c1ccccc1Cl	1	1	-3	48*	0
O=C1CN(S(=O)(=O)c2ccccc2)CC(=O)N1CCc1ccccc1	-4	-15	-9	14	1
CCOC(=O)/C(=C/C=C1\Sc2ccccc2N1CC)C(C)=O	-4	1	-2	1	35*
O=C(NCCCN1CCCCC1)c1ccc(CS(=O)c2ccc(F)cc2)o1 (stereo not given)	-2	32*	-4	-4	1
CCN1C(=O)c2ccccc2S(=O)c2ccc(C(=O)N3CCCCCC3)cc21 (stereo not given)	-1	32*	-3	-3	0
SMILES	D2 ag-1	D2 antag	D2 PAM-1	D2 PAM-2	D2 ag-2
COc1ccc(NC(=O)c2cc(S(=O)(=O)N3CCCC3)cn2C)cc1Cl	1	38*	-2	1	0
CCCCn1cc(S(=O)(=O)c2ccc(C)c(C)c2)c(=O)c2cc(F)c(N(CC)CC)cc21	.	.	.	-4	-1
COc1cc(OC)cc(C(=O)N2CCN(c3ccccn3)CC2)c1	5	-4	1	3	-1
Cc1ccc([N+](=O)[O-])cc1N/C=C1\CCCCC1=O	-2	52*	-6	11	-1
CCC(C)(C)NC(=O)CN(Cc1ccc2c(c1)OCO2)C(=O)CCC(=O)Nc1nccs1	-2	41*	-7	4	-1
c1ccc(-c2ccccc2OCCN2CCCC2)cc1	5	82*	-25	-22	0
COc1cccc(CNC(=O)Cc2csc3ccccc23)c1OC	.	.	.	-3	1
O=C(NC1CCCC1)c1cc(-c2ccccc2O)on1	-6	48*	-7	-6	0

Bioassay records (PubChem)
